Here are results for 8 molecules from PubChem BioAssay (NCI).

Test systems include NCI-H23 lung; NCI-H226 lung; NCI-H322M lung; HOP-62 NSCLC; NCI-H460 lung; HOP-92 NSCLC; NCI-H522 lung; A549/ATCC NSCLC; 786-0 renal; COLO 205 colon; DU-145 prostate; K-562 leukemia; MALME-3M melanoma; MDA-MB-231 breast; SF-268 CNS; SF-295 CNS; SF-539 CNS; UACC-257 melanoma; M14 melanoma.
What all share (test): NCI-60 one-dose screen, 48 h (100 = growth as untreated, 0 = no growth, -100 = all killed)
Common to all, as to conditions: 10 µM unless noted

About 83,000 compounds went through this panel and 20% of them were active in at least one assay; those are over-represented in the sample as a whole.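 Each cell line was grown in a 96-well plate and treated with one concentration of compound for 48 hours. Values below 10 were considered active.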 Values without a mark were called inactive. Calls of active or inactive are those of the source.

For `Clc1ccc(N2N=C(c3cccc(Nc4ccncc4)c3)CC2c2ccc3c(c2)OCO3)cc1` (configuration not stated), the growth in the assay with NCI-H23 lung is 83.6%; in the assay with NCI-H226 lung, 82.5%; in the assay with NCI-H322M lung, 68.6%; with HOP-62 NSCLC, 42.4%; in the assay on NCI-H460 lung, -65.4% (active); in the assay on HOP-92 NSCLC, 47.9%. The growth in the assay on NCI-H522 lung was 57.2%; in the assay on A549/ATCC NSCLC, 36.4%; with 786-0 renal it was 56.9%; in the assay on COLO 205 colon it was -52.8% (active); in the assay with DU-145 prostate, 41.9%; with K-562 leukemia, 5.23% (active). The growth with MALME-3M melanoma is 25.5%; in the assay on MDA-MB-231 breast, 37.8%; with SF-268 CNS, 63.1%; in the assay on SF-295 CNS it was 39%; in the assay with SF-539 CNS, 81.9%; in the assay on UACC-257 melanoma it was 86%. For the same molecule, the growth with M14 melanoma was -52.4% (active).

On to `COc1cc(C2CC(c3cccc(Nc4ccncc4)c3)=NN2C(C)=O)cc(OC)c1OC` (configuration not stated), for which the growth in the assay with NCI-H23 lung was 104%; in the assay on NCI-H226 lung, 96.8%; with NCI-H322M lung, 102%; in the assay on HOP-62 NSCLC, 91.1%; in the assay on NCI-H460 lung it was 103%; with HOP-92 NSCLC, 70.1%. For the same molecule, the growth in the assay on NCI-H522 lung was 77.9%; in the assay with A549/ATCC NSCLC, 98.5%; with 786-0 renal, 88%; with COLO 205 colon, 95%; in the assay on DU-145 prostate, 107%; with K-562 leukemia, 34.7%. In addition, the growth in the assay on MALME-3M melanoma was 80%; in the assay with MDA-MB-231 breast, 92.8%; in the assay with SF-268 CNS, 94.4%; with SF-295 CNS, 94.9%; in the assay on SF-539 CNS it was 89.1%; in the assay on UACC-257 melanoma it was 91.5%. Also, in the assay with M14 melanoma, the growth is 100%.

`CN1C2CCC1CN(c1cnc(C(=O)Nc3cc(F)cc4cccnc34)cn1)C2`: the growth is 46.8% in the assay with NCI-H23 lung; 88.9% in the assay on NCI-H226 lung; 74.6% with NCI-H322M lung; 88.6% in the assay with HOP-62 NSCLC; 83.4% with NCI-H460 lung; 81.2% in the assay on HOP-92 NSCLC. The growth is 24.4% with NCI-H522 lung; 87.5% in the assay with A549/ATCC NSCLC; 51.8% in the assay on 786-0 renal; 10.4% with COLO 205 colon; 74.6% in the assay on DU-145 prostate; 15.7% in the assay with K-562 leukemia. For the same molecule, the growth in the assay with MALME-3M melanoma is 41%; in the assay with MDA-MB-231 breast, 31.4%; in the assay on SF-268 CNS it was 85.6%; in the assay on SF-295 CNS, 97.6%; in the assay on SF-539 CNS it was 70.4%; in the assay with UACC-257 melanoma, 42.7%. For the same molecule, the growth in the assay with M14 melanoma was 54.3%.

As to `COC(=O)Nc1ccc(NC(=O)OC)cc1`, the growth with NCI-H23 lung was 97.6%; in the assay with NCI-H226 lung it was 96.7%; with NCI-H322M lung, 100%; with HOP-62 NSCLC it was 77.7%; in the assay with NCI-H460 lung it was 106%; in the assay with HOP-92 NSCLC, 84.7%. Besides, the growth in the assay with NCI-H522 lung was 73.6%; in the assay on A549/ATCC NSCLC, 69.7%; with 786-0 renal it was 93.3%; with COLO 205 colon, 111%; in the assay on DU-145 prostate, 110%; in the assay on K-562 leukemia, 103%. Further, the growth is 105% in the assay on MALME-3M melanoma; 120% in the assay on MDA-MB-231 breast; 103% with SF-268 CNS; 99.7% in the assay on SF-295 CNS; 106% in the assay on SF-539 CNS; 66.3% in the assay on UACC-257 melanoma. Further, the growth with M14 melanoma was 83.7%.

Take `CC(C)(C)CC(C)(C)Nc1c(-c2ccc(C(F)(F)F)cc2)nc2cnccn12`: the growth is 82.4% in the assay on NCI-H23 lung; 92.5% in the assay on NCI-H226 lung; 103% in the assay with NCI-H322M lung; 92.7% in the assay on HOP-62 NSCLC; 89.5% in the assay on NCI-H460 lung; 82.6% in the assay on HOP-92 NSCLC. The growth in the assay with NCI-H522 lung is 67.4%; with A549/ATCC NSCLC, 83.1%; in the assay on 786-0 renal, -12.3% (active); in the assay with COLO 205 colon, 96%; in the assay on DU-145 prostate, 93%; in the assay with K-562 leukemia, 65.6%. In addition, the growth is 103% in the assay on MALME-3M melanoma; 86% with MDA-MB-231 breast; 88.8% in the assay with SF-268 CNS; 86.3% in the assay on SF-295 CNS; 86% in the assay on SF-539 CNS; 98.7% in the assay on UACC-257 melanoma. In addition, the growth in the assay on M14 melanoma is -54.1% (active).

`CCNC(=O)c1[nH]cc(-c2ccc(OC)cc2)c1-c1cc(OC)cc(OC)c1`: the growth in the assay on NCI-H23 lung was 91.9%; with NCI-H226 lung it was 88.7%; with NCI-H322M lung it was 97.7%; in the assay with HOP-62 NSCLC, 97.5%; with NCI-H460 lung, 99%; with HOP-92 NSCLC it was 72.9%. Also, the growth with NCI-H522 lung is 62.6%; in the assay on A549/ATCC NSCLC it was 91.3%; with 786-0 renal, 95.6%; in the assay on COLO 205 colon, 105%; in the assay with DU-145 prostate, 108%; with K-562 leukemia it was 45.1%. For the same molecule, the growth in the assay with MALME-3M melanoma was 93%; with MDA-MB-231 breast, 82.1%; in the assay with SF-268 CNS, 96.7%; in the assay with SF-295 CNS it was 96.7%; in the assay with SF-539 CNS, 99.2%; with UACC-257 melanoma, 103%. In addition, the growth with M14 melanoma was 95.8%.

Turning to `CC1=NNC(=O)C1CCC(=O)N/N=C(\C)c1ccc2ccccc2c1` (configuration not stated), the growth is 104% in the assay on NCI-H23 lung; 99.6% in the assay on NCI-H226 lung; 122% in the assay on NCI-H322M lung; 115% in the assay with HOP-62 NSCLC; 108% in the assay on NCI-H460 lung; 94.4% with HOP-92 NSCLC. The growth is 96.1% with NCI-H522 lung; 95.3% with A549/ATCC NSCLC; 103% in the assay on 786-0 renal; 167% with COLO 205 colon; 102% in the assay with DU-145 prostate; 97.6% in the assay with K-562 leukemia. The growth in the assay with MALME-3M melanoma is 120%; in the assay on MDA-MB-231 breast, 111%; in the assay with SF-268 CNS, 98.9%; in the assay on SF-295 CNS it was 323%; with SF-539 CNS, 94.8%; in the assay on UACC-257 melanoma it was 99.9%. Further, the growth in the assay on M14 melanoma was 113%.

For the molecule `CCOC(=O)c1c(O)cc(-c2ccccc2)cc1-c1sc(N(C)Cc2ccccc2)nc1Cl`, the growth in the assay on NCI-H23 lung is 98.7%; with NCI-H226 lung, 94%; in the assay with NCI-H322M lung, 106%; in the assay on HOP-62 NSCLC it was 104%; in the assay with NCI-H460 lung, 102%; in the assay with HOP-92 NSCLC it was 91.3%. Further, the growth was 86.4% in the assay with NCI-H522 lung; 98.8% with A549/ATCC NSCLC; -97.1% (active) in the assay with 786-0 renal; 106% in the assay on COLO 205 colon; 108% with DU-145 prostate; 93.4% with K-562 leukemia. Moreover, the growth in the assay with MALME-3M melanoma is 100%; in the assay on MDA-MB-231 breast, 103%; in the assay on SF-268 CNS, 95.8%; in the assay on SF-295 CNS, 99.6%; with SF-539 CNS, 97%; in the assay on UACC-257 melanoma, 96.1%. The growth in the assay on M14 melanoma was -85% (active).
